Assay results reported in PubChem BioAssay (Tox21).
Where “and” joins values, the source holds several entries; their conditions need not be identical. Identical values can stand only once. Records with an inconclusive call do not appear. Some structures have more than one record in an assay (separate samples or runs), and their calls can disagree. Calls of active or inactive are those of the source. Unless noted, the call rests on the fitted dose curve.

test system: not listed separately; test: p53 small molecule agonists, cell-based qHTS assay (AID 1963582; active means well fitted activation curve with a large enough effect in the signal ratio in the repeat runs, not every such curve was filed as active; the % refers to the signal ratio; further: potency means the concentration at half of the fitted maximal effect); conditions: HCT-116 p53RE-bla reporter, beta-lactamase FRET ratio, 16 h; series mostly up to 66 µM; activation: at the top concentration
In short: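 Read-out is beta-lactamase FRET fluorescence after 2 h at room temperature with LiveBLAzer B/G substrate. p53 response element-bla cells were treated 16 h at 37 C with compounds in DMSO, added 5 h after seeding.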
On the % scale 0 is the no-effect control and ±100 the full control effect.

Row | Structure (SMILES) | activation | Potency
1 | C=CC=O | -3.29% (inactive) | –
2 | CCC(C)(C#N)N=NC(C)(C#N)CC (centres undefined) | 0.276% (inactive) | –
3 | c1nc[nH]n1 | – | inactive
4 | c1ccc(Nc2ccc3ccccc3c2)cc1 | – | inactive
5 | CCOP(=O)(OCC)OP(=O)(OCC)OCC | 0.0327% (inactive) | –
6 | CC(C)Nc1nc(Cl)nc(NC(C)C)n1 | – | inactive
7 | CC(C)OS(C)(=O)=O | -1.41% (inactive) | –
8 | CCCCOC(=O)c1ccccc1C(=O)O | 0.0575% (inactive) | –
9 | ClCC(Br)CBr (centres undefined) | -4.3% (inactive) | –
10 | CCOC(=O)CC(SP(=O)(OC)OC)C(=O)OCC (centres undefined) | – | inactive
11 | CCCCCON=O | 0.168% (inactive) | –
12 | FC(F)(F)c1ccc(Cl)cc1 | 8.85% (inactive) | –
13 | CON(C)C(=O)Nc1ccc(Cl)cc1 | -0.626% (inactive) | –
14 | COP(=S)(OC)Oc1ccc([N+](=O)[O-])cc1 | – | inactive
15 | COc1c(C(C)(C)C)cc([N+](=O)[O-])c(C)c1[N+](=O)[O-] | 1.11% (inactive) | –
16 | Cc1ccc(N)cc1 | – | inactive
17 | CCCCCBr | -0.994% (inactive) | –
18 | COP(=S)(OC)Oc1ccc(Sc2ccc(OP(=S)(OC)OC)cc2)cc1 | -5.18% [at 30.3 µM] (inactive) | –
19 | CC(=O)CCC(C)=O | 0.324% (inactive) | –
20 | CCCCNC(=O)n1c(NC(=O)OC)nc2ccccc21 | – | 10.2 µM (active)
21 | CCC(Cl)[N+](=O)[O-] (centres undefined) | 0.366% (inactive) | –
22 | OC(Cc1ccccc1Cl)(Cn1cncn1)C1(Cl)CC1 (centres undefined) | -10.7% (inactive) | –

biological target: 5-hydroxytryptamine receptor 2A (Homo sapiens) (UniProt P28223); test: 5-hydroxytryptamine receptor 2A (HTR2A) small molecule antagonists, cell-based qHTS assay (AID 1963586); conditions: HTR2A-CHO cells, DOI-induced calcium flux, fluorescence; series mostly up to 61.5 µM; activity, negative = inhibition: at the top concentration; further: nearly all actives have a fitted effect of over 45% in size
In short: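 CHO cells stably expressing human HTR2A were plated for 18 h at 37 C, then loaded with calcium dye for 1 h. Compounds were preincubated 5 min at room temperature before DOI (4 nM solution) was added. Kinetic fluorescence was read for 3 min.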

Sequence of 5-hydroxytryptamine receptor 2A (Homo sapiens) (P28223 whole entry, looked up): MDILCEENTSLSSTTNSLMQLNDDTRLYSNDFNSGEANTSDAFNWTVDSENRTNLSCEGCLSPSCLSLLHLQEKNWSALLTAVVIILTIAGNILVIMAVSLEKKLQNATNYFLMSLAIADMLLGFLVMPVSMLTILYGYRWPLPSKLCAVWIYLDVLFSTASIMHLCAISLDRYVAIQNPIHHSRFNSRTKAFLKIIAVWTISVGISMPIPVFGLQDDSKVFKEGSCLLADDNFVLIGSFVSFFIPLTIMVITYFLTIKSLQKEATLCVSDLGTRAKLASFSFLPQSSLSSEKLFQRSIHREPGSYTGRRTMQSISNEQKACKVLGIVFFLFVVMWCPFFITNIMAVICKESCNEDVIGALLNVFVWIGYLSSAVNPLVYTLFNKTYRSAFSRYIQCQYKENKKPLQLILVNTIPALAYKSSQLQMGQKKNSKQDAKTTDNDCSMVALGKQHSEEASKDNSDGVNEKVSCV

Row | Structure (SMILES) | activity, negative = inhibition | Potency
23 | C=CC=O | 1.5% (inactive) | –
24 | CCC(C)(C#N)N=NC(C)(C#N)CC (centres undefined) | 4.13% (inactive) | –
25 | c1nc[nH]n1 | – | inactive
26 | c1ccc(Nc2ccc3ccccc3c2)cc1 | -11.2% (inactive) | –
27 | CCOP(=O)(OCC)OP(=O)(OCC)OCC | 16.5% (inactive) | –
28 | Nc1cccnc1 | – | inactive
29 | Clc1ccccc1Cl | – | inactive
30 | CCN(CC)C(=S)S | – | inactive
31 | CC(C)Nc1nc(Cl)nc(NC(C)C)n1 | – | inactive
32 | Nc1ccc(-c2ccc(N)c(N)c2)cc1N | – | inactive
33 | CC(C)OS(C)(=O)=O | 56.6% (inactive) | –
34 | CCCCOC(=O)c1ccccc1C(=O)O | 40.8% (inactive) | –
35 | CC(=O)[O][Hg][c]1ccccc1 | – | inactive
36 | CCCCCCCCCl | – | inactive
37 | C#CCOS(=O)OC1CCCCC1Oc1ccc(C(C)(C)C)cc1 (centres undefined) | – | inactive
38 | O=S(=O)(O)OOS(=O)(=O)O | – | inactive
39 | ClCC(Br)CBr (centres undefined) | -8.95% (inactive) | –
40 | CC(C)C#N | – | inactive
41 | CCOC(=O)CC(SP(=O)(OC)OC)C(=O)OCC (centres undefined) | – | inactive

Row | Structure (SMILES) | activity, negative = inhibition | Potency
42 | CCCCCON=O | 5.33% (inactive) | –
43 | FC(F)(F)c1ccc(Cl)cc1 | – | inactive
44 | CON(C)C(=O)Nc1ccc(Cl)cc1 | -5.11% (inactive) | –
45 | COP(=S)(OC)Oc1ccc([N+](=O)[O-])cc1 | – | inactive
46 | CCCCCCCCC(=O)NCc1ccc(O)c(OC)c1 | – | inactive
47 | COc1c(C(C)(C)C)cc([N+](=O)[O-])c(C)c1[N+](=O)[O-] | 4.98% (inactive) | –
48 | Cc1ccc(N)cc1 | – | inactive
49 | CCCCCCCCCCCCCCCC[N+](C)(C)C | 100% [at 28.5 µM] (inactive) | –
50 | CCc1cnc(C2=NC(C)(C(C)C)C(=O)N2)c(C(=O)O)c1 (centres undefined) | – | inactive
51 | CCCCCBr | -15.2% (inactive) | –
52 | COP(=S)(OC)Oc1ccc(Sc2ccc(OP(=S)(OC)OC)cc2)cc1 | -20.4% (inactive) | –
53 | CCOP(=O)(O)OCC (tested in a mixture with another compound) | – | inactive
54 | O=[N+]([O-])c1ccc(Cl)c(Cl)c1 | – | inactive
55 | CC(C)(O)C(=O)Nc1ccc([N+](=O)[O-])c(C(F)(F)F)c1 | – | inactive
56 | CCCCNC(=O)n1c(NC(=O)OC)nc2ccccc21 | 4.4% (inactive) | –
57 | CCC(Cl)[N+](=O)[O-] (centres undefined) | -0.154% (inactive) | –
58 | CCCCCCCCCCCC(=O)O | – | inactive
59 | OC(Cc1ccccc1Cl)(Cn1cncn1)C1(Cl)CC1 (centres undefined) | -24.2% (inactive) | –

biological target: 5-hydroxytryptamine receptor 2A (Homo sapiens) (UniProt P28223); test: 5-hydroxytryptamine receptor 2A (HTR2A) small molecule agonists, cell-based qHTS assay (AID 1963587); conditions: HTR2A-CHO cells, calcium flux fluorescence, agonist mode; series mostly up to 76.8 µM; activation: at the top concentration; further: nearly all actives have a fitted effect of over 30% in size; further: potency means the concentration at half of the fitted maximal effect
In short: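 HTR2A-CHO cells, plated 18 h at 37 C/5% CO2, dye-loaded 1 h at 37 C; compounds in DMSO added by pin tool (agonist mode). Intracellular calcium flux read as kinetic fluorescence on FDSS over 2 min at 1 s intervals.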

Row | Structure (SMILES) | activation | Potency
60 | C=CC=O | -0.572% (inactive) | –
61 | CCC(C)(C#N)N=NC(C)(C#N)CC (centres undefined) | 0.914% (inactive) | –
62 | c1nc[nH]n1 | – | inactive
63 | CCOP(=O)(OCC)OP(=O)(OCC)OCC | -0.0912% (inactive) | –
64 | Nc1cccnc1 | – | inactive
65 | CCN(CC)C(=S)S | – | inactive
66 | Nc1ccc(-c2ccc(N)c(N)c2)cc1N | – | inactive
67 | CC(C)OS(C)(=O)=O | -0.604% (inactive) | –
68 | CCCCOC(=O)c1ccccc1C(=O)O | -0.0865% (inactive) | –
69 | CC(=O)[O][Hg][c]1ccccc1 | – | 21.7 µM (active) and 54.9 µM (active) and inactive
70 | CCCCCCCCCl | – | inactive
71 | C#CCOS(=O)OC1CCCCC1Oc1ccc(C(C)(C)C)cc1 (centres undefined) | – | inactive
72 | O=S(=O)(O)OOS(=O)(=O)O | – | inactive
73 | ClCC(Br)CBr (centres undefined) | 2.25% (inactive) | –
74 | CC(C)C#N | – | inactive
75 | CCOC(=O)CC(SP(=O)(OC)OC)C(=O)OCC (centres undefined) | – | inactive
76 | CCCCCON=O | 0.925% (inactive) | –
77 | FC(F)(F)c1ccc(Cl)cc1 | – | inactive

Row | Structure (SMILES) | activation | Potency
78 | CON(C)C(=O)Nc1ccc(Cl)cc1 | -5.2% (inactive) | –
79 | COP(=S)(OC)Oc1ccc([N+](=O)[O-])cc1 | – | inactive
80 | CCCCCCCCC(=O)NCc1ccc(O)c(OC)c1 | – | inactive
81 | COc1c(C(C)(C)C)cc([N+](=O)[O-])c(C)c1[N+](=O)[O-] | -0.901% (inactive) | –
82 | Cc1ccc(N)cc1 | – | inactive
83 | CCCCCCCCCCCCCCCC[N+](C)(C)C | – | 18.8 µM (active) and 38.9 µM (active)
84 | CCc1cnc(C2=NC(C)(C(C)C)C(=O)N2)c(C(=O)O)c1 (centres undefined) | – | inactive
85 | CCCCCBr | 5.88% (inactive) | –
86 | COP(=S)(OC)Oc1ccc(Sc2ccc(OP(=S)(OC)OC)cc2)cc1 | – | inactive
87 | CC(=O)CCC(C)=O | -2.29% (inactive) | –
88 | CCOP(=O)(O)OCC (tested in a mixture with another compound) | – | inactive and 19.3 µM (active)
89 | O=[N+]([O-])c1ccc(Cl)c(Cl)c1 | – | inactive
90 | CC(C)(O)C(=O)Nc1ccc([N+](=O)[O-])c(C(F)(F)F)c1 | – | inactive
91 | CCCCNC(=O)n1c(NC(=O)OC)nc2ccccc21 | – | inactive
92 | CCC(Cl)[N+](=O)[O-] (centres undefined) | 0.431% (inactive) | –
93 | CCCCCCCCCCCC(=O)O | – | inactive
94 | OC(Cc1ccccc1Cl)(Cn1cncn1)C1(Cl)CC1 (centres undefined) | 9.33% (inactive) | –
